This passage reports residual activity results from ChEMBL document CHEMBL2218924, “A broad activity screen in support of a chemogenomic map for kinase signalling research and drug discovery” (Biochem J, 2013).

Assay [1] has as its target T1, Ephrin type-A receptor 3 (Homo sapiens) (UniProt P29320).
T1 sequence (whole entry): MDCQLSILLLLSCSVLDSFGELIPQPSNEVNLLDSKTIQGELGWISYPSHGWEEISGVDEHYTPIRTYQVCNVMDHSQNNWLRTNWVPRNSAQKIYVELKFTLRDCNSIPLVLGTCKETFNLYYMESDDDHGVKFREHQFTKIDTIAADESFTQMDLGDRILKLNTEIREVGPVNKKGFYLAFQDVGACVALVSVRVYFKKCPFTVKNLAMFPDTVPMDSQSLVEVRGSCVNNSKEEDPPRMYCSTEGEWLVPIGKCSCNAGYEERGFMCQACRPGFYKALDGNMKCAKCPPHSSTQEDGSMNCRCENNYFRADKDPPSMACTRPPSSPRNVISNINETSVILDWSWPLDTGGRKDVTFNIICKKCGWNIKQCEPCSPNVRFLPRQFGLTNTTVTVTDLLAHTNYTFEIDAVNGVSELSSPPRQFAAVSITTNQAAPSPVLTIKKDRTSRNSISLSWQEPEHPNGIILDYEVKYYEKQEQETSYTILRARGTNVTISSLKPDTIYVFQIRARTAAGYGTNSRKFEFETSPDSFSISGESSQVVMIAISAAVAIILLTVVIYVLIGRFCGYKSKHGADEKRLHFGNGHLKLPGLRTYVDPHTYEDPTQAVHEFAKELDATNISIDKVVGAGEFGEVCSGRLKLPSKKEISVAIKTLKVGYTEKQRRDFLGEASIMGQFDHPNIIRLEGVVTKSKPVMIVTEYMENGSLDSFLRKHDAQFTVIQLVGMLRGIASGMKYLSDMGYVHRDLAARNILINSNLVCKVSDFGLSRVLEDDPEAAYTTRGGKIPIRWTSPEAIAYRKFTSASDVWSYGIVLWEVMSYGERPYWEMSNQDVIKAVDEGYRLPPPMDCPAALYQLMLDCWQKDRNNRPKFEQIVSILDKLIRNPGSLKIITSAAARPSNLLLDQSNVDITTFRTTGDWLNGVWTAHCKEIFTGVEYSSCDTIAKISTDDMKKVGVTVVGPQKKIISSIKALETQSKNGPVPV
The settings on record: at 10 µM.

The target in assay [2] is Ephrin type-A receptor 4 (Homo sapiens) (UniProt P54764). To be noted: at 1 µM.
Sequence of Ephrin type-A receptor 4 (Homo sapiens) (P54764 whole entry): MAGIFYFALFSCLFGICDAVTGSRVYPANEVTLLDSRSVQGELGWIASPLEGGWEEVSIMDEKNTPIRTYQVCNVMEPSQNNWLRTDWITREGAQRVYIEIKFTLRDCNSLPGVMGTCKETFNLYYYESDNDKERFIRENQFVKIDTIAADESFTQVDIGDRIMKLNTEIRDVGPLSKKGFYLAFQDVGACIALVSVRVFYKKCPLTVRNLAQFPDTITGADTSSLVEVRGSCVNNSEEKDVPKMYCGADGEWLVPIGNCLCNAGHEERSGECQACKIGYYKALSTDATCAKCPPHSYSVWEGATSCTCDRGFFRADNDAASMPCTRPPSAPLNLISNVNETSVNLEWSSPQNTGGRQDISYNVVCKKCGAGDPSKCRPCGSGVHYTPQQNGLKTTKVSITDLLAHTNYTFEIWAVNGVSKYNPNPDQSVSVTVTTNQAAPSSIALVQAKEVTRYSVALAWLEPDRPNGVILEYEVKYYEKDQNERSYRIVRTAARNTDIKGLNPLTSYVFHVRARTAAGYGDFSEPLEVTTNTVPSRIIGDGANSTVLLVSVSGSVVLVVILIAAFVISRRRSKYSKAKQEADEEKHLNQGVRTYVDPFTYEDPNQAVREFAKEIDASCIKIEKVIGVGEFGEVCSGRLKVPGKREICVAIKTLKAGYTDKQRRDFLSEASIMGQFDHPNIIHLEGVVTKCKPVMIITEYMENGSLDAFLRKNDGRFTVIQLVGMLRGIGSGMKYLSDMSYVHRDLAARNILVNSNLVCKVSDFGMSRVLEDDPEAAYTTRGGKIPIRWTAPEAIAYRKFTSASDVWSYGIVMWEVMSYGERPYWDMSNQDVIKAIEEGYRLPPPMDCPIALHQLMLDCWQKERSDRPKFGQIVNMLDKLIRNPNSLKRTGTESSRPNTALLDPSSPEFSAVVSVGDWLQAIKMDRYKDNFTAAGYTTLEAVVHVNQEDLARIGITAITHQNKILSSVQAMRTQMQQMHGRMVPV
For assay [3] the target is unchanged. To be noted: at 10 µM.
Assay [4] concerns the target Ephrin type-A receptor 5 (Homo sapiens) (UniProt P54756). The settings on record: at 1 µM.
For assay [5] the target is unchanged. The settings on record: at 10 µM.
The target in assay [6] is Ephrin type-A receptor 7 (Homo sapiens) (UniProt Q15375). To be noted: at 1 µM.
Sequence of Ephrin type-A receptor 7 (Homo sapiens) (Q15375 28-998 limits assumed): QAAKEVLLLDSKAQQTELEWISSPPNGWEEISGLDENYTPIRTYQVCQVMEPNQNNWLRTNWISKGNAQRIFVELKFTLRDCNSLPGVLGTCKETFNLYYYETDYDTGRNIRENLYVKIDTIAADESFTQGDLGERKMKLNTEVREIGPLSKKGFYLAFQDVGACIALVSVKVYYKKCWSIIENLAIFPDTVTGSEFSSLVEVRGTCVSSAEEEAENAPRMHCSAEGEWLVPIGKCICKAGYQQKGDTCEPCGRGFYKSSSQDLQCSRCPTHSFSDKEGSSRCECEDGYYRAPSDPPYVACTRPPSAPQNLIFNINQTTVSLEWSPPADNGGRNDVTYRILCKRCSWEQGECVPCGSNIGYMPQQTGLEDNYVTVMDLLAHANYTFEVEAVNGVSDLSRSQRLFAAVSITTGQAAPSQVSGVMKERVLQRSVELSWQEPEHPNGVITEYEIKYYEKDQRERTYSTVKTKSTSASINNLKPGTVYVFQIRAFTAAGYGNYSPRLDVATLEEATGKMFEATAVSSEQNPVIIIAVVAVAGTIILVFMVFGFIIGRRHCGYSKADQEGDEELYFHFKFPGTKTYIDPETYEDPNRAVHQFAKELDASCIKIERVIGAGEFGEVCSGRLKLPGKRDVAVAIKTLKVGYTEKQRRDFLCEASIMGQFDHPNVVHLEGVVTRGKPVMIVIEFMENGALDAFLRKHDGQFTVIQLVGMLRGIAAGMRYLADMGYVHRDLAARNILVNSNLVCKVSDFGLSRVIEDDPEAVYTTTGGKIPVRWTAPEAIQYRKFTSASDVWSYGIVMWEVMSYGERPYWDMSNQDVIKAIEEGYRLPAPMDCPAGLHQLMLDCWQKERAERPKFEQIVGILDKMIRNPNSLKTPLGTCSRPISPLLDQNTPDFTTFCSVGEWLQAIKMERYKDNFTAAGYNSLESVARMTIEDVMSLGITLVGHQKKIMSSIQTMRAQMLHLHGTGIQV
Assay [7] shares this target. To be noted: at 10 µM.
Assay [8] concerns the target T2, Ephrin type-A receptor 8 (Homo sapiens) (UniProt P29322).
T2 sequence (whole entry): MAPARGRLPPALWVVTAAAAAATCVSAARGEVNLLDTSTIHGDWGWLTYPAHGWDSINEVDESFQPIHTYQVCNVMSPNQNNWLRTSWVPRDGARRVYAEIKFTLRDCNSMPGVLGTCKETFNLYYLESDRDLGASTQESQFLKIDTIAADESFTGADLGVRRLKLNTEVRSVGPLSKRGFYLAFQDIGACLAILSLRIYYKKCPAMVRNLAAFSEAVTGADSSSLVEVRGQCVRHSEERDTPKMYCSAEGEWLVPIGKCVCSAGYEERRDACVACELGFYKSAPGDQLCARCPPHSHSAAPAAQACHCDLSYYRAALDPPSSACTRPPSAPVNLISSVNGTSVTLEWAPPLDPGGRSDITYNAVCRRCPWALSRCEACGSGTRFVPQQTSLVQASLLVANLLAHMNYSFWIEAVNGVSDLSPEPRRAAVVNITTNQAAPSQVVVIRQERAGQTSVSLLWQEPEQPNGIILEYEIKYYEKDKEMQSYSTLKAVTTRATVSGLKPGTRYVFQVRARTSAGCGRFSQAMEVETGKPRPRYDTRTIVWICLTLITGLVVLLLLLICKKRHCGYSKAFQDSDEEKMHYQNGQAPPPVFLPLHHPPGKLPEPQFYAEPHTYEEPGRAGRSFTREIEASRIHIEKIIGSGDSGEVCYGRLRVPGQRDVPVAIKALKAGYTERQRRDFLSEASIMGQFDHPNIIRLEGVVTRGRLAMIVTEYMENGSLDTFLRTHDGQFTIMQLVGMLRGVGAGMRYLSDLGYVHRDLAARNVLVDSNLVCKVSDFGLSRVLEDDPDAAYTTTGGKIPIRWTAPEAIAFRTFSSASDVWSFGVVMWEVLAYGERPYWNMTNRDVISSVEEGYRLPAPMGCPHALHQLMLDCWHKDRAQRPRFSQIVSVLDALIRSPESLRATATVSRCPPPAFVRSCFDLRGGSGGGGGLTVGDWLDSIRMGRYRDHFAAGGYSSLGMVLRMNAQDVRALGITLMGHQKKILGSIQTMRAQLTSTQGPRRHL
To be noted: at 1 µM.

The target of assay [9] is T2, Ephrin type-A receptor 8 (Homo sapiens). The settings on record: at 10 µM.
For assay [10], the target named is T3, Ephrin type-B receptor 1 (Homo sapiens) (UniProt P54762).
T3 sequence (whole entry): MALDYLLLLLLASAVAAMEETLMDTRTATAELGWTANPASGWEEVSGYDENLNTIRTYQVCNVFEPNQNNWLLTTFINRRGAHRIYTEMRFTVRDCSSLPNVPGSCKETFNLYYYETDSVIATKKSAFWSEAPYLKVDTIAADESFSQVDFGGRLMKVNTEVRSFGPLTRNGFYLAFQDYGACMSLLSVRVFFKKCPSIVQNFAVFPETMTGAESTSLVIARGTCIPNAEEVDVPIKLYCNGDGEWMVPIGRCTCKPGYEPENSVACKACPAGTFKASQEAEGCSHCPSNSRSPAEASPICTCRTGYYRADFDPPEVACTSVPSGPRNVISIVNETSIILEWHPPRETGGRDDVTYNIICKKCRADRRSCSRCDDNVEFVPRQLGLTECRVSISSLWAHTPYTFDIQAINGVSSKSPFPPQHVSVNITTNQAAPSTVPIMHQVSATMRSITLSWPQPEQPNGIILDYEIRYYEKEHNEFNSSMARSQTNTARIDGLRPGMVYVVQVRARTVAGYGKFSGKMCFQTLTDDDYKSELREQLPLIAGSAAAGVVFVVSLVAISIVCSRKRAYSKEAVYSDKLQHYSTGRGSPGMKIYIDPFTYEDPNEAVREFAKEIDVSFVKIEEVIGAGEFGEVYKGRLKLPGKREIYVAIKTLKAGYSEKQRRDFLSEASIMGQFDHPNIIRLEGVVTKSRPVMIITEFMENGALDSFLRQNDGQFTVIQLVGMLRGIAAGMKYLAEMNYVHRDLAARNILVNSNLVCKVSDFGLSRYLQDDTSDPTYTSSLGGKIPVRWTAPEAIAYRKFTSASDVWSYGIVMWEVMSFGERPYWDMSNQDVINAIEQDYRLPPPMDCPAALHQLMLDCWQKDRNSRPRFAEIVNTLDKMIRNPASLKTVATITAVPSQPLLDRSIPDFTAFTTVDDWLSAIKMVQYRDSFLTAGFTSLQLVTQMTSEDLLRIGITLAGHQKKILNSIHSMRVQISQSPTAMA
The settings on record: at 1 µM.

Sequence of Ephrin type-A receptor 5 (Homo sapiens) (P54756 whole entry): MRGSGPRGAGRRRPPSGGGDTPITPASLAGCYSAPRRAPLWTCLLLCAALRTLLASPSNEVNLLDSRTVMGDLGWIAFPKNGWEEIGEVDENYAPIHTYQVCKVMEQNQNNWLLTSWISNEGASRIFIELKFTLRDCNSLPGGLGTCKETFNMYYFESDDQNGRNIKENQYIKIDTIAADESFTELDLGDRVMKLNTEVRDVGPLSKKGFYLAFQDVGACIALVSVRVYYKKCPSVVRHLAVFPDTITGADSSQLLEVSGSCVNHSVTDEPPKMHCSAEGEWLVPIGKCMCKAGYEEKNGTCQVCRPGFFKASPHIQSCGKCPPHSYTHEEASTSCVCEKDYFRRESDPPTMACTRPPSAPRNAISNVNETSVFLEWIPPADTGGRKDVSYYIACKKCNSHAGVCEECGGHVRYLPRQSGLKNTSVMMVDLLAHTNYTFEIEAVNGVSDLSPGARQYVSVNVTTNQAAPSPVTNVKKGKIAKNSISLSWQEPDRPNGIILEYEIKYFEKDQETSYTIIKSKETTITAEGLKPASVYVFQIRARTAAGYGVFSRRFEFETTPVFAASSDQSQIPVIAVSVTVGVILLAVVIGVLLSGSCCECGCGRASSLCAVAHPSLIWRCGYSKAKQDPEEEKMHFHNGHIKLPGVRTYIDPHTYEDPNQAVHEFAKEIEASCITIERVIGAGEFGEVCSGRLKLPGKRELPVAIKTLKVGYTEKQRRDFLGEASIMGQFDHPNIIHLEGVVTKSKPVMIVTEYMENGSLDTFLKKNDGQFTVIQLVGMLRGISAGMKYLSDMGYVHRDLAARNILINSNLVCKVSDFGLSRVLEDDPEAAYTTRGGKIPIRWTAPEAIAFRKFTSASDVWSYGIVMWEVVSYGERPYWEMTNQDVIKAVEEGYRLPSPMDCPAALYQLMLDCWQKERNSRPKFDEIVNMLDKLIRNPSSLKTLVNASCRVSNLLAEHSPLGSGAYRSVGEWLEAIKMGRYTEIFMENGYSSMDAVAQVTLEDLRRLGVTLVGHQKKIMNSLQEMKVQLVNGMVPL

Turning to `COc1cc2ncnc(Nc3ccc(Oc4ccccc4)cc3)c2cc1OC`, the residual activity was 106% in [1]; 107% in assay [2]; 103% in assay [3]; 130% in assay [4]; 89% in [5]; 102% in assay [6]. The residual activity in assay [7] amounted to 84%; in assay [8] it was 91%; in assay [9], 65%; in assay [10] it was 110%.
